Most compounds without a hit are left out; they make up all but 19% or so of the library.
TDP1 cell CPT – qHTS for Inhibitors of human tyrosyl-DNA phosphodiesterase 1 (TDP1): qHTS in cells in presence of CPT. chicken DT40 Tdp1-/-;hTDP1 cells + 20 nM CPT, ATP luminescence, 48 h. Potency, µM (titrated, usually from 46.2 µM), for the others: at the highest dose activity change, negative = growth inhibition, actives largely listed as inhibitors. actives 12% (n = 420,000); also: potency is read from the fitted curve at half-maximal effect; nearly all actives have a fitted effect of over 55% in size
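Cell growth measured by CellTiter-Glo luminescence after a minimum 48 h, 37 C compound exposure with 20 nM CPT in Tdp1-knockout DT40 cells stably expressing hTDP1, seeded 400/well; qHTS titration format.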
IL1B secr inh – qHTS for Inhibitors of Inflammasome Signaling: IL-1-beta AlphaLISA Primary Screen; actives 4.7% (n = 360,000); activity change, % at 57.5 µM; AID 743279, 2014; THP-1 LPS/ATP IL-1B secretion, AlphaLISA, 16 h; stronger effect = lower value; in the data active = activity change below about -50%; inconclusive = mostly about -30% to -49%
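Secreted IL-1B measured by AlphaLISA bead assay after 16 h compound exposure of THP-1 cells; compounds (final up to 57.5 uM) added 1 h before LPS (250 ng/mL) and ATP (1.25 mM) stimulation; lower signal means less secretion.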
HT1080 IDH1KD tx – qHTS for induction of synthetic lethality in tumor cells producing 2HG: qHTS for the HT-1080-IDH1KD cell line; HT-1080 IDH1 knockdown viability, ATP luminescence, 48 h; Potency, µM (titrated, usually from 46.1 µM), for inactives: top-dose activity, negative = toxicity, most hits filed as cytotoxic; actives 2% (n = 360,000);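 also: potency is read from the fitted curve at half-maximal effect; 0% = DMSO wells and -100% = cell-free medium wells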
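Viability of IDH1-knockdown HT-1080 fibrosarcoma cells was assessed by CellTiter-Glo after 48 h at 37 °C with titrated compound; concentration-effect curves were classified by fit quality and response size.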
TDP1 cell noCPT – qHTS for Inhibitors of human tyrosyl-DNA phosphodiesterase 1 (TDP1): qHTS in cells in absence of CPT. actives 15% (n = 420,000). AID 686978, 2013. DT40 Tdp1-/- hTDP1 cells, no CPT, ATP luminescence, 48 h. Potency, µM (doses to about 46.2 µM), inactives show top-dose activity change, negative = growth inhibition, actives largely listed as inhibitors; also: potency is read from the fitted curve at half-maximal effect; nearly all actives have a fitted effect of over 55% in size
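Cells were dispensed at 400 per well, compounds added by pin tool, plates incubated ≥48 hr at 37 °C, then CellTiter-Glo added for 30 min at room temperature before luminescence reading. Line: DT40 Tdp1-/- complemented with hTDP1; camptothecin omitted.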
HT1080NT lethal – qHTS for induction of synthetic lethality in tumor cells producing 2HG: qHTS for the HT-1080-NT fibrosarcoma cell line; actives 1.6% (n = 360,000); Potency, µM (doses to about 46.1 µM), for the others: at the highest dose activity, negative = less viability, most hits filed as cytotoxic; AID 686970, 2013; HT-1080-NT fibrosarcoma viability, CellTiter-Glo ATP luminescence, 48 h;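 also: NT is the 2HG producing partner of a matched IDH1 knockdown line; potency is read from the fitted curve at half-maximal effect; 0% = DMSO-treated cells and -100% = media-only wells without cells; nearly all actives have a fitted effect of over 55% in size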
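A 48-hour cytotoxicity screen used HT-1080-NT cells plated 2 hours before compound delivery. ATP-based CellTiter-Glo luminescence measured viability, normalized to DMSO and no-cell controls.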
The depositor's hits bear a star; [ ] = another dose, or the depositor's remark. Unless noted, calls follow the shape of the dose curve; as a rule, active = well fitted curve in the direction sought with a large enough effect; inconclusive = small, poorly fitted or top-dose-only effect, or another doubt; inactive = no such curve, though single readings can be large; an effect the other way counts as inactive or inconclusive. Unless noted, % is scaled to controls: 0 for no effect and ±100 for the full control effect.

`CCCCCn1c(CN2CCN(c3cccc(Cl)c3)CC2)nc2c1c(=O)n(C)c(=O)n2C` gave TDP1 cell CPT 16µM*, IL1B secr inh -18, HT1080 IDH1KD tx 2%, TDP1 cell noCPT 21µM* and HT1080NT lethal 9%.
`O=C1N/C(=C/c2ccc(Br)cc2)C(O)=C1C=NCc1ccccc1` gave TDP1 cell CPT 2.9µM*, IL1B secr inh 11, HT1080 IDH1KD tx inconclusive, TDP1 cell noCPT 2.3µM* and HT1080NT lethal inconclusive.
For O=C(NNC(=S)NC(=O)c1ccccc1)c1ccc([N+](=O)[O-])cc1 the results were TDP1 cell CPT 13µM*, IL1B secr inh 47, HT1080 IDH1KD tx -27%, TDP1 cell noCPT 12µM* and HT1080NT lethal -30%.
O=C(CNC(=O)c1cccs1)Nc1ccc2c(c1)OCCO2 was read as TDP1 cell CPT -19%, IL1B secr inh 7, HT1080 IDH1KD tx -2%, TDP1 cell noCPT 0% and HT1080NT lethal 2%.
`COc1ccc(OCCn2c(NC(=O)c3ccco3)nc3ccccc32)cc1` gave TDP1 cell CPT 18µM*, IL1B secr inh -20, HT1080 IDH1KD tx inconclusive, TDP1 cell noCPT 23µM* and HT1080NT lethal inconclusive.
CCOC(=O)Cn1nc(C)c2c1CCCC2=O was read as TDP1 cell CPT 3%, IL1B secr inh 36, HT1080 IDH1KD tx 10%, TDP1 cell noCPT 10% and HT1080NT lethal 6%.
O=C(Nc1ccc2ccccc2c1)c1cnccn1 was read as TDP1 cell CPT -17%, IL1B secr inh -1, HT1080 IDH1KD tx -21%, TDP1 cell noCPT -14% and HT1080NT lethal 0%.
Screening Cc1cc(-c2ccnc(-n3ncc(C(=O)NCCc4cccnc4)c3C)n2)c(C)s1 returned TDP1 cell CPT -3%[9.04 µM] and TDP1 cell noCPT inconclusive.
Cc1nc(C)c(/C(O)=C/c2nc3ccccc3oc2=O)s1 was read as TDP1 cell CPT 8.2µM*, IL1B secr inh 0, HT1080 IDH1KD tx 5%, TDP1 cell noCPT 10µM* and HT1080NT lethal 9%.
For CCCC1=NN(C(=O)C(=O)Nc2ccc(Br)cc2)C(O)(C(F)(F)F)C1 (stereo not drawn) the results were TDP1 cell CPT 4.1µM*, IL1B secr inh 21, HT1080 IDH1KD tx 16µM*, TDP1 cell noCPT 4.6µM* and HT1080NT lethal 13µM*.
Screening Cc1ccc(NC(=O)c2cc3ccccc3o2)cc1Cl returned TDP1 cell CPT inconclusive, IL1B secr inh -52*, HT1080 IDH1KD tx -17%, TDP1 cell noCPT inconclusive and HT1080NT lethal -12%.
`CN(C)S(=O)(=O)c1cccc(C(=O)NCc2cccs2)c1` gave TDP1 cell CPT 0%, IL1B secr inh -19, HT1080 IDH1KD tx 13%, TDP1 cell noCPT -2% and HT1080NT lethal 12%.
For O=[N+]([O-])c1cc(C(F)(F)F)cc([N+](=O)[O-])c1NN=C1CCCCC1 the results were TDP1 cell CPT inconclusive, IL1B secr inh -1, HT1080 IDH1KD tx 0%, TDP1 cell noCPT 23µM* and HT1080NT lethal -1%.
`CCN(C(=O)c1cn(C)c(=O)c2cc(OC)c(OC)cc12)c1ccccc1C` gave TDP1 cell CPT 8%, IL1B secr inh 27, HT1080 IDH1KD tx 4%, TDP1 cell noCPT -11% and HT1080NT lethal 1%.
`CC(=O)c1c(O)cc(O)c(C(C)=O)c1O` gave TDP1 cell CPT 21µM*, IL1B secr inh 39, HT1080 IDH1KD tx 18µM*, TDP1 cell noCPT inconclusive and HT1080NT lethal 13µM*.
For COc1ccc(CCN2C(=O)c3oc4ccc(F)cc4c(=O)c3C2c2ccc(C(C)(C)C)cc2)cc1 (stereo not drawn) the results were TDP1 cell CPT inconclusive and TDP1 cell noCPT 3.3µM*.
For CC(O)CC(C)O (stereo not drawn) the results were TDP1 cell CPT 1%, IL1B secr inh 0, HT1080 IDH1KD tx 12%, TDP1 cell noCPT 0% and HT1080NT lethal 1%.
`Cc1ccc(C(=O)NNc2nc3ccccc3nc2C(F)(F)F)cc1` gave TDP1 cell CPT inconclusive, IL1B secr inh 2, HT1080 IDH1KD tx -2%, TDP1 cell noCPT 23µM* and HT1080NT lethal 0%.
Screening COc1ccc2ccccc2c1CNC(C)CCc1ccccc1 (stereo not drawn) returned TDP1 cell CPT 9.2µM*, HT1080 IDH1KD tx 18µM*, TDP1 cell noCPT inconclusive and HT1080NT lethal inconclusive.
`CSc1ccc(Cn2c(C)c(C(=O)NCc3cccc(C)c3)sc2=O)cc1` gave TDP1 cell CPT 23µM*, IL1B secr inh -65*, HT1080 IDH1KD tx inconclusive, TDP1 cell noCPT inconclusive and HT1080NT lethal -9%.
`CCCC(=O)Nc1cc(-c2nnc3c4ccccc4c(C)nn23)ccc1C` gave TDP1 cell CPT 3% and TDP1 cell noCPT 11%.
For CC(=O)CC[N+](C)(C)C the results were TDP1 cell CPT 13µM*, IL1B secr inh -96*, HT1080 IDH1KD tx inconclusive, TDP1 cell noCPT 15µM* and HT1080NT lethal -7%.
Cc1c(Cl)cccc1NC(=O)c1ccc2c(c1)CCCN2S(C)(=O)=O was read as TDP1 cell CPT -26% and TDP1 cell noCPT -20%.
Cc1cc(NC(=O)c2ccc(C)c(C)c2)no1 was read as TDP1 cell CPT 0%, IL1B secr inh 2, HT1080 IDH1KD tx 15%, TDP1 cell noCPT -18% and HT1080NT lethal 25%.

Screening data from PubChem BioAssay.
